Data reported in PubChem BioAssay (EPA / NIEHS).
“And” between values parts separate entries of the source, which are not always exact repeats. Equal entries are not always repeated. Inconclusive results are not listed. Where a structure was tested more than once in an assay, its records may differ in their call. The source made the active and inactive calls. The calls were made as follows, unless noted: active = hit-call score of the fitted dose curve at least 0.9, where 1 is the maximum; inactive = score below 0.9.

Key:
[1] = ATG_NFI_CIS: Attagene CIS-FACTORIAL HepG2 Assay for human Nuclear Factor I (NFI) (AID 2282989); settings: HepG2 cis-regulatory reporter, NFI response element transcription; actives raise or lower the signal
Outline: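 After transient transfection of HepG2 with cis-promoter reporter constructs and 24 h dosing, RNA is reverse-transcribed, amplified, 6-FAM end-labelled and HpaI-digested before capillary analysis. Bidirectional curve fitting against DMSO.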

[2] = target: Myc proto-oncogene protein (Homo sapiens) (UniProt P01106); assay: ATG_Myc_CIS: Attagene CIS-FACTORIAL HepG2 Assay for human Myelocytomatosis (Myc) Proto-Oncogene Transcription Factor (AID 2282990); settings: HepG2, Attagene cis-reporter transcription factor activity; actives raise or lower the signal
Outline: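 Cells of the HepG2 human liver line bear multiple cis-driven reporter transcription units. Reporter mRNA after 24 h exposure is reverse-transcribed, amplified, labelled and resolved by capillary electrophoresis, with gain- or loss-of-signal fitting relative to DMSO.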

[3] = ATG_NF_kB_CIS: Attagene CIS-FACTORIAL HepG2 Assay for human Nuclear Factor Kappa B (NF-kB) (AID 2282991); settings: HepG2 Attagene cis-factorial NF-kB reporter mRNA; actives raise or lower the signal
Outline: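 Endpoint from a 52-component multiplexed HepG2 reporter panel: cis-regulated transcription units transiently transfected, 24 h dosing, reporter mRNA quantified by RT-PCR and capillary electrophoresis, scored as increase or decrease against DMSO.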

[4] = ATG_NRF2_ARE_CIS: Attagene CIS-FACTORIAL HepG2 Assay for human Nuclear Factor Erythroid 2 Related Factor 2 (NFR2) response to Antioxidant Response Elements (ARE) (AID 2282992); settings: HepG2 Attagene ARE/NRF2 reporter, transcription factor activity; actives raise or lower the signal
Outline: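 Multiplexed reporter mRNA profiling in HepG2 after a 24 h chemical exposure. Curves fitted in both directions relative to DMSO negative control.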

[5] = ATG_Oct_MLP_CIS: Attagene CIS-FACTORIAL HepG2 Assay for human Octamer-Binding Transcription Factor (Oct) (AID 2282993); settings: HepG2 Attagene cis-factorial Oct reporter, mRNA; actives raise or lower the signal
Outline: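 Cells of the HepG2 line express promoter-controlled reporter sequences whose mRNA levels, after 24 h treatment, are measured by RT-PCR and capillary electrophoresis. Increases and decreases are scored relative to DMSO.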

[6] = target: Cellular tumor antigen p53 (Homo sapiens) (UniProt P04637); assay: ATG_p53_CIS: Attagene CIS-FACTORIAL HepG2 Assay for human p53 Transcription Factor (AID 2282994); settings: HepG2 p53 cis-element reporter, Attagene mRNA; actives raise or lower the signal
Outline: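 Multiplexed reporter mRNA assay in human HepG2 liver cells; cis-regulated units report endogenous factor activity. Values come from bidirectional curve fitting against DMSO negative control after 24 h treatment.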

[7] = target: human Peroxisome Proliferator-activated Receptor alpha (PPARa), PPARA (gene 5465) (UniProt Q07869); assay: ATG_PPARa_TRANS: Attagene TRANS-FACTORIAL HepG2 Assay for human Peroxisome Proliferator-activated Receptor alpha (PPARa) (AID 2283001; active = hit-call score of the fitted dose curve at least 0.9, where 1 is the maximum;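 as to AC50: potency for gain of reporter signal over DMSO so agonist or activator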)
Outline: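 Read-out is fluorescence of reporter cDNA fragments resolved by capillary electrophoresis after RT-PCR. Human HepG2 liver cells carried transfected PPARa-Gal4 chimera and GAL4-UAS reporter units, treated 24 h; activity scored as increase over DMSO.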

[8] = target: Retinoic acid receptor alpha (Homo sapiens) (UniProt P10276); assay: ATG_RARa_TRANS: Attagene TRANS-FACTORIAL HepG2 Assay for human Retinoic Acid Receptor alpha (RARa) (AID 2283005; active = hit-call score of the fitted dose curve at least 0.9, where 1 is the maximum)
Outline: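 Reporter transcripts, measured by RT-PCR with fluorescent labeling and capillary electrophoresis after 24 h dosing, reflect activity of an exogenous human RARa–GAL4 fusion in transiently transfected HepG2. Fitted for increase relative to DMSO.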

[9] = target: Peroxisome proliferator-activated receptor gamma (Homo sapiens) (UniProt P37231); assay: ATG_PPARg_TRANS: Attagene TRANS-FACTORIAL HepG2 Assay for human Peroxisome Proliferator-activated Receptor-gamma (PPARg) (AID 2283007; active = hit-call score of the fitted dose curve at least 0.9, where 1 is the maximum)
Outline: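 Endpoint reflects upward reporter mRNA change versus DMSO controls. Setup: transiently transfected HepG2, GAL4-UAS reporters driven by chimeric NR-Gal4, 24 h incubation, RT-PCR with capillary electrophoresis read-out.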

[10] = target: Nuclear receptor subfamily 1 group I member 2 (Homo sapiens) (UniProt O75469); assay: ATG_PXR_TRANS: Attagene TRANS-FACTORIAL HepG2 Assay for human Pregnane X Receptor (PXR) (AID 2283008; active = hit-call score of the fitted dose curve at least 0.9, where 1 is the maximum)
Outline: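 Measures mRNA induction of a GAL4-UAS-driven reporter in human HepG2 cells transiently expressing PXR fused to Gal4, following 24 h treatment. DMSO served as negative control and baseline.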

[11] = target: human Retinoic Acid Receptor gamma (RARg), RARG (gene 5916) (UniProt P13631); assay: ATG_RARg_TRANS: Attagene TRANS-FACTORIAL HepG2 Assay for human Retinoic Acid Receptor gamma (RARg) (AID 2283009; active = hit-call score of the fitted dose curve at least 0.9, where 1 is the maximum)
Outline: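 Transient transfection of HepG2 with multi-reporter constructs, then 24 h chemical treatment. Total RNA isolated, reverse-transcribed, PCR-amplified, fluorescently labelled and resolved by capillary electrophoresis; activity scored as mRNA induction versus DMSO.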

[12] = target: human Peroxisome Proliferator-activated Receptor delta (PPARd), PPARD (gene 5467) (UniProt Q03181); assay: ATG_PPARd_TRANS: Attagene TRANS-FACTORIAL HepG2 Assay for human Peroxisome Proliferator-activated Receptor delta (PPARd) (AID 2283002; active = hit-call score of the fitted dose curve at least 0.9, where 1 is the maximum)
Outline: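 Cell-based TRANS reporter: HepG2, transient MRTU transfection, 24 h exposure. Readout = reporter mRNA (RT-PCR/CE, 6-FAM). Gain-of-signal fit vs DMSO control.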

[13] = target: human RAR-related Orphan Receptor beta (RORb), RORB (gene 6096) (UniProt Q92753); assay: ATG_RORb_TRANS: Attagene TRANS-FACTORIAL HepG2 Assay for human RAR-related Orphan Receptor beta (RORb) (AID 2283010; active = hit-call score of the fitted dose curve at least 0.9, where 1 is the maximum)
Outline: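 Readout is reporter-gene mRNA induction, detected as fluorescence after RT-PCR and capillary electrophoresis, fitted for gain of signal against DMSO controls. Transiently transfected HepG2 liver cells carrying GAL4-UAS reporter constructs were treated for 24 hours.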

[14] = target: human Retinoic Acid Receptor beta (RARb), RARB (gene 5915) (UniProt P10826); assay: ATG_RARb_TRANS: Attagene TRANS-FACTORIAL HepG2 Assay for human Retinoic Acid Receptor beta (AID 2283004; active = hit-call score of the fitted dose curve at least 0.9, where 1 is the maximum)
Outline: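 Induction of reporter mRNA from a chimeric RARb-Gal4 construct was measured by RT-PCR, FAM labelling, HpaI digestion and capillary electrophoresis. Measurements followed 24 h compound treatment of transiently transfected human HepG2 liver cells, with DMSO as baseline.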

Measured: AC50

Peroxisome proliferator-activated receptor gamma (Homo sapiens), sequence (P37231 whole entry, looked up, the tested form may be a part): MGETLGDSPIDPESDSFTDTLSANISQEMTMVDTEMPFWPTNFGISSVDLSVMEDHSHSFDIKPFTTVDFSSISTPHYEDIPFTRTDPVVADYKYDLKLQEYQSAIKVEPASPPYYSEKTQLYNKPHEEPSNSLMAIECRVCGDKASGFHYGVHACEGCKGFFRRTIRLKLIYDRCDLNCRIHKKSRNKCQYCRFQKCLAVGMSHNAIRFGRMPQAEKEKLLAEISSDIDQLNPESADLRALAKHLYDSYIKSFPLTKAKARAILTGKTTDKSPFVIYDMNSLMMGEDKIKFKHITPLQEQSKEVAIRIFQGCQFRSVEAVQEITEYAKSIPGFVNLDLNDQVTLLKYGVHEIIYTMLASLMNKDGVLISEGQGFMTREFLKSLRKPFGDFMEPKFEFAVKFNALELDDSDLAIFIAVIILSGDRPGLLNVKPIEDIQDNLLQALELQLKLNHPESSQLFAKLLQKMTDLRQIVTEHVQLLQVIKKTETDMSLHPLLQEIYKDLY
human RAR-related Orphan Receptor beta (RORb), RORB (gene 6096), sequence (Q92753 whole entry, looked up, the tested form may be a part): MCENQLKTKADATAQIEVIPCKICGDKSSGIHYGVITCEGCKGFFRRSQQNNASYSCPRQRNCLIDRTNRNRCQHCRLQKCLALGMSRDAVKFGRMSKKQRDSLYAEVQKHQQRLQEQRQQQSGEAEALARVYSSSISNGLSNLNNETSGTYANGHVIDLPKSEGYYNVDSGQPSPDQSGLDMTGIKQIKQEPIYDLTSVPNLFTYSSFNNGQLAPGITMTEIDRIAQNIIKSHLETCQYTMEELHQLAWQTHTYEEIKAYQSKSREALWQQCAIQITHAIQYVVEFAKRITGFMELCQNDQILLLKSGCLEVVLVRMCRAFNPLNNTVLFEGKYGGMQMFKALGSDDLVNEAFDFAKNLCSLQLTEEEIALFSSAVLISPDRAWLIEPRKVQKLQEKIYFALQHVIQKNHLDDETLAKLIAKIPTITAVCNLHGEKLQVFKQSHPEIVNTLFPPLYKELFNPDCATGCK
human Retinoic Acid Receptor beta (RARb), RARB (gene 5915), sequence (P10826 whole entry, looked up, the tested form may be a part): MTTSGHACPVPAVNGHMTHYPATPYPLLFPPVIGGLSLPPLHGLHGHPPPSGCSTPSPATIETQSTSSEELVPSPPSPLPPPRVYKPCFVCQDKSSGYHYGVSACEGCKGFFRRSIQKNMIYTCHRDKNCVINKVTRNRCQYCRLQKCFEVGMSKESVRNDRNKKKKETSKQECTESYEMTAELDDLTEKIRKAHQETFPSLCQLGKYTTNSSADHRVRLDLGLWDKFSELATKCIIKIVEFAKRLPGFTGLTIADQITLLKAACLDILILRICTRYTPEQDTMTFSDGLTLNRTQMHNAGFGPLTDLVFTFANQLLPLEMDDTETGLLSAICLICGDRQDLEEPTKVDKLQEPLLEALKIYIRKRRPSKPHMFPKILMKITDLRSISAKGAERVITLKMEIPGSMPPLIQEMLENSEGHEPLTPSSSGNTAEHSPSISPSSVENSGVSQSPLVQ
human Peroxisome Proliferator-activated Receptor delta (PPARd), PPARD (gene 5467), sequence (Q03181 whole entry, looked up): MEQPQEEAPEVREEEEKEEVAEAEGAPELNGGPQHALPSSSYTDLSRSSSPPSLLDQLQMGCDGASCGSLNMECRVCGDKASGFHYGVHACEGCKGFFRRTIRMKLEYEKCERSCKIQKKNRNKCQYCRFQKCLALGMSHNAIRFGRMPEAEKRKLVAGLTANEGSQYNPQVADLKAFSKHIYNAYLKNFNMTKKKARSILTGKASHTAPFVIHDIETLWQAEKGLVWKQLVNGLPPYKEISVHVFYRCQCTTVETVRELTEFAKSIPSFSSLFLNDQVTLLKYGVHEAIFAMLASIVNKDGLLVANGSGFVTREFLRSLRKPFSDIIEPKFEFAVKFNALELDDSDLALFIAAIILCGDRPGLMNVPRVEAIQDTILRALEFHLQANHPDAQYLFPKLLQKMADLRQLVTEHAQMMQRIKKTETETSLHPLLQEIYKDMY
Retinoic acid receptor alpha (Homo sapiens), sequence (P10276 whole entry, looked up, the tested form may be a part): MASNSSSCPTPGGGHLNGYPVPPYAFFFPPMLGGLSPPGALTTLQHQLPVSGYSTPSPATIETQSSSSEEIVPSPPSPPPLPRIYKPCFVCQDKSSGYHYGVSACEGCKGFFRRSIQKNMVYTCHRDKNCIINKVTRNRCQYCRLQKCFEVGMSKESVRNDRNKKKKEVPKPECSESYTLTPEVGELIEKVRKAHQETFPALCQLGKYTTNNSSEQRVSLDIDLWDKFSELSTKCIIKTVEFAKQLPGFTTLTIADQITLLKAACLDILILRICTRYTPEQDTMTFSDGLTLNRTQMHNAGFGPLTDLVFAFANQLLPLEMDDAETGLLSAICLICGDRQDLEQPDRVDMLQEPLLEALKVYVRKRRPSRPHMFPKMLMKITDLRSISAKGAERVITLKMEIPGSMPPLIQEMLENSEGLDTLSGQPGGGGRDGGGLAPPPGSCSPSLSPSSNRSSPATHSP
Cellular tumor antigen p53 (Homo sapiens), sequence (P04637 whole entry, looked up): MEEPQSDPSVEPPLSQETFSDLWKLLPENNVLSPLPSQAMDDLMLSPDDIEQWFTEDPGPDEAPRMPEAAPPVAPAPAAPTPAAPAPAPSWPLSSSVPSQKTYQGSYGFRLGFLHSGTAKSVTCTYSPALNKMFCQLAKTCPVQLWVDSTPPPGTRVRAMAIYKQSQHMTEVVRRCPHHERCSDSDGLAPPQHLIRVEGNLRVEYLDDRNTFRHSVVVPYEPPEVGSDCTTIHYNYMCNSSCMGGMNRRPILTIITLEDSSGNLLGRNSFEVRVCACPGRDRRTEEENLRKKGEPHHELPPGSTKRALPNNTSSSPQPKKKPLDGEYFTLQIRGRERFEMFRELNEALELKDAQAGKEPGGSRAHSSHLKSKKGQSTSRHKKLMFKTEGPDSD
human Retinoic Acid Receptor gamma (RARg), RARG (gene 5916), sequence (P13631 whole entry, looked up): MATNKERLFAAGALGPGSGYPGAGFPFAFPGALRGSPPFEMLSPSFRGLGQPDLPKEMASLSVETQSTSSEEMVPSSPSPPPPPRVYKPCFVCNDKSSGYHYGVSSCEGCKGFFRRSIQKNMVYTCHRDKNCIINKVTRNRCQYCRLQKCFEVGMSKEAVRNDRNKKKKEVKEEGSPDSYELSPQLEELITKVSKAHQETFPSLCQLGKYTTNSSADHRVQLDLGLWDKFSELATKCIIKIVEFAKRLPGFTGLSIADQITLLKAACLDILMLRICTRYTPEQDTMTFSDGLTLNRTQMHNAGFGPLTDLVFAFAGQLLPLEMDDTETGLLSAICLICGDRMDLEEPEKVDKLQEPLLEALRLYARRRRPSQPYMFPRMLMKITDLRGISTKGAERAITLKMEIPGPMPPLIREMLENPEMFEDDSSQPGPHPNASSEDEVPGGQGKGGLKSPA
human Peroxisome Proliferator-activated Receptor alpha (PPARa), PPARA (gene 5465), sequence (Q07869 whole entry, looked up, the tested form may be a part): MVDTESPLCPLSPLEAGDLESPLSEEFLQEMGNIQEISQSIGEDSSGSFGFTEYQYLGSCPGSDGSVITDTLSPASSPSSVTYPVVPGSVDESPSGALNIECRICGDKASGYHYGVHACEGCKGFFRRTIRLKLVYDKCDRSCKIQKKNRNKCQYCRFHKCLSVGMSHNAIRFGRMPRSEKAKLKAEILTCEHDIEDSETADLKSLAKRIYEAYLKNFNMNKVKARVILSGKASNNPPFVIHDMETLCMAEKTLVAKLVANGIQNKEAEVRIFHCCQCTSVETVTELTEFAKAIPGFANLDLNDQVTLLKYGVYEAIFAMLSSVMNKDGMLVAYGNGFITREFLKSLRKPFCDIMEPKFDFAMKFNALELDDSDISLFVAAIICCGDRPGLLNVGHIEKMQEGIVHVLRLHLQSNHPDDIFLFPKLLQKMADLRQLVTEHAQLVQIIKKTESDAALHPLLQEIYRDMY
Nuclear receptor subfamily 1 group I member 2 (Homo sapiens), sequence (O75469 whole entry, looked up, the tested form may be a part): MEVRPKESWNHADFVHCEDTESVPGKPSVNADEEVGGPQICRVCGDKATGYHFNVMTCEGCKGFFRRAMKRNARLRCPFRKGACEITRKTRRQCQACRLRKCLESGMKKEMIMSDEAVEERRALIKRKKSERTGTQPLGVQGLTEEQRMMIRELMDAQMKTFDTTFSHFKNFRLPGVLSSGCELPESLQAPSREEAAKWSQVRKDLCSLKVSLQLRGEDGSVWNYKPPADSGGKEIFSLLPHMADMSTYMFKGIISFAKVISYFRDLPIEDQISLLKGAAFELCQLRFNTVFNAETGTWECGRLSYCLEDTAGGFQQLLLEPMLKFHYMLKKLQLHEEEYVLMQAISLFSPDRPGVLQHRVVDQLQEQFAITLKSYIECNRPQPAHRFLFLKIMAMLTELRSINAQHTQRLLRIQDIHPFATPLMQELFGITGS
Myc proto-oncogene protein (Homo sapiens), sequence (P01106 whole entry, looked up): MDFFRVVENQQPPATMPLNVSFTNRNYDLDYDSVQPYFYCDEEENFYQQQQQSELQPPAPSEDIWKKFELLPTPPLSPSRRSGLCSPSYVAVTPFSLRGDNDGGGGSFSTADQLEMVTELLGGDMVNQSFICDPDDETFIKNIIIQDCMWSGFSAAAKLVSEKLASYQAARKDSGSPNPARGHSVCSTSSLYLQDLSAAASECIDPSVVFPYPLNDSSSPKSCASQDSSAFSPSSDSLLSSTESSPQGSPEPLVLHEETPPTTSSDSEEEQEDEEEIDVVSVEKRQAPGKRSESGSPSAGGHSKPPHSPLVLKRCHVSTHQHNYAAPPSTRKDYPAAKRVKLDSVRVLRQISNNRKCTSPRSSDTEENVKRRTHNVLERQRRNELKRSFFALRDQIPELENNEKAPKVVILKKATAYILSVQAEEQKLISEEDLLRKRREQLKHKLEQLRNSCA

CCCCCCCCCCCCOC(=O)c1cc(O)c(O)c(O)c1
active: [4] 2.95 µM | [5] 11.1 µM | [7] 43.9 µM | [9] 20.8 µM | [10] 10.6 µM
inactive: [1] | [2] | [3] | [6] | [8] | [11]

O=S(=O)(c1ccc(OCc2ccccc2)cc1)c1ccccc1O
inactive: [2] | [3] | [7] | [12]
active: [1] 33.4 µM | [4] 8.89 µM | [5] 31.9 µM | [6] 33.4 µM | [10] 3.73 µM

CCCCCCCCC1CCC(=O)O1 (configuration not stated)
inactive: [1] | [2] | [3] | [4] | [5] | [6] | [7] | [12] | [9] | [10] | [13]

CCO[Si](C)(C)OCC
inactive: [1] | [2] | [3] | [4] | [5] | [6] | [12] | [8] | [10]

CC1=CC(=O)c2ccccc2C1=O
active: [4] 5.04 µM | [10] 7.29 µM
inactive: [1] | [2] | [3] | [5] | [6] | [7] | [8] | [9] | [11] | [13]

Oc1cccc2c(O)cccc12
inactive: [1] | [2] | [3] | [5] | [6] | [7] | [12] | [10] | [13]
active: [4] 8.25 µM | [9] 48.4 µM

CCC1CO1 (configuration not stated)
inactive: [1] | [2] | [3] | [4] | [5] | [6] | [7] | [12] | [8] | [10] | [13]

CCCCCCc1ccc(N)cc1
inactive: [1] | [2] | [3] | [5] | [7] | [12] | [10]
active: [4] 2.51 µM | [6] 6.32 µM

CCCCCCOC(=O)c1ccc(O)cc1
active: [1] 55 µM | [2] 60.9 µM | [3] 62.5 µM | [5] 57 µM | [6] 52.2 µM | [7] 63.7 µM | [9] 23.2 µM | [10] 25.6 µM
inactive: [4] | [12] | [11]

C=CC(=O)OCCC(F)(F)C(F)(F)C(F)(F)C(F)(F)C(F)(F)C(F)(F)F
inactive: [1] | [2] | [3] | [5] | [6] | [7] | [12] | [8] | [10] | [13]
active: [4] 18.6 µM

COC(=O)CC(C(C)=O)C(=O)OC (configuration not stated)
inactive: [1] | [2] | [3] | [4] | [5] | [6] | [7] | [12] | [10]

c1ccc(CNc2ncnc3c2ncn3C2CCCCO2)cc1 (configuration not stated)
active: [4] 19.8 µM | [9] 70.6 µM | [10] 6.85 µM
inactive: [1] | [2] | [3] | [5] | [6] | [12] | [14] | [8] | [11]

COc1ccc(C#N)cc1
inactive: [1] | [2] | [3] | [4] | [5] | [6] | [7] | [10] | [11] | [13]

C[C@]12CC[C@@H]3c4ccc(O)cc4CC[C@H]3[C@@H]1CC[C@@H]2OC(=O)CCC1CCCC1
active: [1] 100 µM | [4] 21.5 µM
inactive: [2] | [3] | [5] | [6] | [7] | [12] | [10]

O=c1cc(-c2ccccc2)oc2ccc3ccccc3c12
inactive: [1] | [2] | [3] | [5] | [6] | [7] | [12] | [9] | [10] | [13]
active: [4] 182 nM and 134 nM | [9] 0.708 µM | [10] 5.62 µM

c1cc[nH]c1
inactive: [1] | [2] | [3] | [4] | [5] | [6] | [7] | [14] | [9] | [11] | [13]

CCCCCCCCCCCC(=O)NCCCN(C)C
active: [1] 17.1 µM | [5] 20.9 µM | [6] 20.2 µM
inactive: [2] | [3] | [4] | [7] | [10]

CC(=O)CC(C)C
inactive: [1] | [2] | [3] | [4] | [5] | [6] | [7] | [10]

O=C(O)C(=O)O
inactive: [1] | [2] | [3] | [4] | [5] | [6] | [7] | [14] | [10] | [13]

FC(F)=C(F)C(F)(F)C(F)(F)C(F)(F)C(F)F
inactive: [1] | [2] | [3] | [4] | [5] | [6] | [7] | [12] | [9] | [10] | [13]

C=CCOCC(CO)(CO)CO
active: [10] 15.1 µM
inactive: [1] | [2] | [3] | [4] | [5] | [6] | [12] | [14] | [8] | [9] | [11]

CCC(=O)C=Cc1ccc(OC)cc1
inactive: [1] | [2] | [5] | [6] | [12] | [10]
active: [3] 100 µM | [4] 27.1 µM | [9] 24.6 µM
